Among the data in article PMC7862700, “An all-to-all approach to the identification of sequence-specific readers for epigenetic DNA modifications on cytosine” are binding signal values, retold here.

Common to all, as to assay: DAPPL (digital affinity profiling via proximity ligation, sequencing); 10 mM Tris-HCl pH 7.5, 50 mM NaCl, 1 mM DTT, 4% glycerol, room temperature, 30 min; GST-TFs on glutathione beads, 16-mer random dsDNA library, 0.1% formaldehyde crosslink after washing; high values mean tight binding
What all share (conditions): protein: recombinant; tags: N-terminal GST; dsDNA, one strand shown

In assay [1] the target is T1, FLI1 (Homo sapiens, UniProt Q01543 1-452).
T1 sequence: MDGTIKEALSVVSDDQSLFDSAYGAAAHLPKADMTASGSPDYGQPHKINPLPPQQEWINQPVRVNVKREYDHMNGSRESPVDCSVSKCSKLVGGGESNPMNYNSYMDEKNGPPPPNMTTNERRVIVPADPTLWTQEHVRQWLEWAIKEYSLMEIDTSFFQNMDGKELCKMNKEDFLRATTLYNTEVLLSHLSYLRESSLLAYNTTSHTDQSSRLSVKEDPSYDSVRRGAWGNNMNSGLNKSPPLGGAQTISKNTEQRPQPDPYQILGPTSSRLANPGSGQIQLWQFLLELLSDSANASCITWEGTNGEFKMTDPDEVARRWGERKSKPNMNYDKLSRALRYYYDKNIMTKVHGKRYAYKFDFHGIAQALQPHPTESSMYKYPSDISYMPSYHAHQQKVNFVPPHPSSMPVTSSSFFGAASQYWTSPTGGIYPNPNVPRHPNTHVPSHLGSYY
The essentials:
(§1)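 Pools were built from human transcription factors expressed in yeast as GST fusions, captured on glutathione beads and DNA-barcoded, along with a tag-only sample. Incubation with 200 nmole of a 16-mer random double-stranded DNA library lasted 30 min at room temperature in Tris/NaCl/DTT/glycerol buffer, and was followed by washing, 0.1% formaldehyde crosslinking, proximity ligation, PCR amplification and Illumina NextSeq500 sequencing. Binding signal is the quotient of each hexamer's read frequency for a factor and its frequency for the tag-only sample.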

Assay [2] addresses T2, ELK1 (Homo sapiens, UniProt P19419 1-428).
T2 sequence: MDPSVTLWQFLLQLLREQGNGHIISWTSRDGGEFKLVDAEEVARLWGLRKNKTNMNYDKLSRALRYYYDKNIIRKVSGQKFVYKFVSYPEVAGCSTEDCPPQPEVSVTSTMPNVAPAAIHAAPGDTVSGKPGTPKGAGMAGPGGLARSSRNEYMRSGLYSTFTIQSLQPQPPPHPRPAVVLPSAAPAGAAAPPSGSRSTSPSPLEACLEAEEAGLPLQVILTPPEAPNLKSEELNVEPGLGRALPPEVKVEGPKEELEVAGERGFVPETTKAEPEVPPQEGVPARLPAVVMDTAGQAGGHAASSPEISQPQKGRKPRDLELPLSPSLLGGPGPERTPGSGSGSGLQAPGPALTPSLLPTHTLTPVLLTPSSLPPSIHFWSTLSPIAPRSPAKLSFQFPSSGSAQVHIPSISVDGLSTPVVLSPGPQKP
The essentials:
as §1

The target in assay [3] is T3, GABPA (Homo sapiens, UniProt Q06546 1-454).
T3 sequence: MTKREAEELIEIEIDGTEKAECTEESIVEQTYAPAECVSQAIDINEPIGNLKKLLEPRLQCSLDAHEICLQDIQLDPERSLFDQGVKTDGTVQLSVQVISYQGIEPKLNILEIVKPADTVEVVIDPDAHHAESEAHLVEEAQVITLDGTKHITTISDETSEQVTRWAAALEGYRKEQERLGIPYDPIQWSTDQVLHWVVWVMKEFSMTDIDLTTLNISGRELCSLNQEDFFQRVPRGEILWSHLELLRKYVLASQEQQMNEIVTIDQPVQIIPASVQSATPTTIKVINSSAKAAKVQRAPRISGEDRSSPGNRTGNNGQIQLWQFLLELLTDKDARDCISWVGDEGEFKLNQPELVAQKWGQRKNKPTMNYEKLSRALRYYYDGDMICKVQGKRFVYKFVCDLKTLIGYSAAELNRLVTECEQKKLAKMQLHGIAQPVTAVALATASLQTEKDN
The gist of the method: as §1

Assay [4] addresses T4, ERG (Homo sapiens, UniProt P11308 1-479).
T4 sequence: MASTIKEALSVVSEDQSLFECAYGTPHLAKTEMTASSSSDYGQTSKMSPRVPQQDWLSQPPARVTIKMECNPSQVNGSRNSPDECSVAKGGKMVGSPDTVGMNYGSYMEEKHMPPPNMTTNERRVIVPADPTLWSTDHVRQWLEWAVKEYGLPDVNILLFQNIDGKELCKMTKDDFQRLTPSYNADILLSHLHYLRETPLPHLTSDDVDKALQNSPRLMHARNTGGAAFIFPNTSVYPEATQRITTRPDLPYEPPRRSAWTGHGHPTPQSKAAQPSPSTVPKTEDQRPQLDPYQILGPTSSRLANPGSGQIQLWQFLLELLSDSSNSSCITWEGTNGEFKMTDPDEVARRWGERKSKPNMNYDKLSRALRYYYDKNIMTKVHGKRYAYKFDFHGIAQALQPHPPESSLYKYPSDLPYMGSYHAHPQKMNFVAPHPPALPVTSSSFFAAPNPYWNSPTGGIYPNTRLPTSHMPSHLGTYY
The gist of the method: as §1

The target of assay [5] is ELF1 (Homo sapiens, UniProt P32519 1-619). The essentials:
as §1

For assay [6], the target named is T5, EHF (Homo sapiens, UniProt Q9NZC4 1-300).
T5 sequence: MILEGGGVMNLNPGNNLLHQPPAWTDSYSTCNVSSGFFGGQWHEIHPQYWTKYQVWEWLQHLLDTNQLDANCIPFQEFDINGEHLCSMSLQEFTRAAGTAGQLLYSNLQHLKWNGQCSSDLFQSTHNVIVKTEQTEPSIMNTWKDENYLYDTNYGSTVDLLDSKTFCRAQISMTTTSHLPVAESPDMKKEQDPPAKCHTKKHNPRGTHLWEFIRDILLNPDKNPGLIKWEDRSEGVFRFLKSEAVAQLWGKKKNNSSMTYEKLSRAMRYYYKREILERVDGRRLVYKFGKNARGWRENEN
The essentials: as §1

The target in assay [7] is SPI1 (Homo sapiens, UniProt P17947 1-270). The gist of the method: as §1
The target of assay [8] is SPIB (Homo sapiens, UniProt Q01892 1-262). The essentials:
as §1

In assay [9] the target is T6, ELK3 (Homo sapiens, UniProt P41970 1-407).
T6 sequence: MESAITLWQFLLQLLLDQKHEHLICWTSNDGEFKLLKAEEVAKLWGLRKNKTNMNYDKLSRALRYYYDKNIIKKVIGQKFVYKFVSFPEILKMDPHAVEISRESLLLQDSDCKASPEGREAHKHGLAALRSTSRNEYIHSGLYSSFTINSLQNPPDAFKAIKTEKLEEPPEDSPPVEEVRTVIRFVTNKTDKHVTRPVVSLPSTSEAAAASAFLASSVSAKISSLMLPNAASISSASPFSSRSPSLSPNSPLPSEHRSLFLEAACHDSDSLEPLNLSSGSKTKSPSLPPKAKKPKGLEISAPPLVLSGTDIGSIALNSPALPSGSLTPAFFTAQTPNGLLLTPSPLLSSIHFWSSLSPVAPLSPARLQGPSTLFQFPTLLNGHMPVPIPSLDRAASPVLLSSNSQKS
The gist of the method:
as §1

Chain of ELF1 (P32519 whole entry): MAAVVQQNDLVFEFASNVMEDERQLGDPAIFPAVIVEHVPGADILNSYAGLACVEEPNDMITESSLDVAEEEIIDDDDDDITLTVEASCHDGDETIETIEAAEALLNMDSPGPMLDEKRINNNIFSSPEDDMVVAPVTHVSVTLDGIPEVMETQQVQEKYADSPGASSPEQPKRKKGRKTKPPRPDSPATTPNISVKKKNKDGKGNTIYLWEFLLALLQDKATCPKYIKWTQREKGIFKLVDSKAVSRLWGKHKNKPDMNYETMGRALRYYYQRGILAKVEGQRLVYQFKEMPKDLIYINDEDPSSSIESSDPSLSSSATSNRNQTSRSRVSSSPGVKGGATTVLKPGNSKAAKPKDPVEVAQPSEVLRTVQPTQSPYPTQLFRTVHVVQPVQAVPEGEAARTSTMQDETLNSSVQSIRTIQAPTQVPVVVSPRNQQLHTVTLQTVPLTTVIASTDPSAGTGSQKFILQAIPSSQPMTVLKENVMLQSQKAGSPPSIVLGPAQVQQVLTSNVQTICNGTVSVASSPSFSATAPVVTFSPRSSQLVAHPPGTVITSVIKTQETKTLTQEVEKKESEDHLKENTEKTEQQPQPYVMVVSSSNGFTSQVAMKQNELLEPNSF
Chain of SPIB (Q01892 whole entry): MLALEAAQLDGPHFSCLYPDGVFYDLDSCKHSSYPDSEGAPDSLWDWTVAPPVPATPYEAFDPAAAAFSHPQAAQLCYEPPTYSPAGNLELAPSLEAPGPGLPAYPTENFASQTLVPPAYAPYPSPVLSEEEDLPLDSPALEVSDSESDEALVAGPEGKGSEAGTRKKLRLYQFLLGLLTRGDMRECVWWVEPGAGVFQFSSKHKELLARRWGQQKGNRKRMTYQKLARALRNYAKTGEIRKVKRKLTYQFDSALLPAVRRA

Take TTCTCG: the binding signal in assay [1] is 1.51 fold enrichment (6-mer frequency, TF over GST control); in assay [2], 1.43 fold enrichment (6-mer frequency, TF over GST control); in [3] it was 1.55 fold enrichment (6-mer frequency, TF over GST control); in assay [4], 1.38 fold enrichment (6-mer frequency, TF over GST control); in [5] it was 1.36 fold enrichment (6-mer frequency, TF over GST control); in assay [6], 1.34 fold enrichment (6-mer frequency, TF over GST control). Besides, the binding signal is 1.42 fold enrichment (6-mer frequency, TF over GST control) in assay [7]; 1.46 fold enrichment (6-mer frequency, TF over GST control) in assay [8]; 1.44 fold enrichment (6-mer frequency, TF over GST control) in [9].
As to TCTCGT, the binding signal is 1.34 fold enrichment (6-mer frequency, TF over GST control) in assay [1]; 1.11 fold enrichment (6-mer frequency, TF over GST control) in assay [2]; 1.15 fold enrichment (6-mer frequency, TF over GST control) in assay [3]; 1.11 fold enrichment (6-mer frequency, TF over GST control) in assay [4]; 1.24 fold enrichment (6-mer frequency, TF over GST control) in [5]; 1.22 fold enrichment (6-mer frequency, TF over GST control) in [6]. Further, the binding signal in [7] is 1.24 fold enrichment (6-mer frequency, TF over GST control); in assay [8], 1.3 fold enrichment (6-mer frequency, TF over GST control); in [9], 1.19 fold enrichment (6-mer frequency, TF over GST control).
Turning to CGTACT, the binding signal in assay [1] was 1.2 fold enrichment (6-mer frequency, TF over GST control); in assay [2], 1.17 fold enrichment (6-mer frequency, TF over GST control); in [3], 1.19 fold enrichment (6-mer frequency, TF over GST control); in assay [4], 1.16 fold enrichment (6-mer frequency, TF over GST control); in assay [5] it was 1.27 fold enrichment (6-mer frequency, TF over GST control); in assay [6], 1.18 fold enrichment (6-mer frequency, TF over GST control). In addition, the binding signal in assay [7] was 1.11 fold enrichment (6-mer frequency, TF over GST control); in assay [8], 1.12 fold enrichment (6-mer frequency, TF over GST control); in assay [9] it was 1.26 fold enrichment (6-mer frequency, TF over GST control).
In the case of AACATT, the binding signal is 1.37 fold enrichment (6-mer frequency, TF over GST control) in [1]; 1.26 fold enrichment (6-mer frequency, TF over GST control) in assay [2]; 1.35 fold enrichment (6-mer frequency, TF over GST control) in assay [3]; 1.25 fold enrichment (6-mer frequency, TF over GST control) in assay [4]; 1.29 fold enrichment (6-mer frequency, TF over GST control) in [5]; 1.33 fold enrichment (6-mer frequency, TF over GST control) in [6]. In addition, the binding signal in assay [7] was 1.17 fold enrichment (6-mer frequency, TF over GST control); in assay [8], 1.34 fold enrichment (6-mer frequency, TF over GST control); in assay [9], 1.25 fold enrichment (6-mer frequency, TF over GST control).
Consider GCTTTA, for which the binding signal in assay [1] is 1.19 fold enrichment (6-mer frequency, TF over GST control); in [2], 1.13 fold enrichment (6-mer frequency, TF over GST control); in assay [3], 1.08 fold enrichment (6-mer frequency, TF over GST control); in assay [4], 1.05 fold enrichment (6-mer frequency, TF over GST control); in assay [5] it was 1.09 fold enrichment (6-mer frequency, TF over GST control); in assay [6] it was 1.09 fold enrichment (6-mer frequency, TF over GST control). For the same sequence, the binding signal in [7] was 1.16 fold enrichment (6-mer frequency, TF over GST control); in assay [8] it was 1.09 fold enrichment (6-mer frequency, TF over GST control); in [9] it was 1.24 fold enrichment (6-mer frequency, TF over GST control).
Turning to GAATGT, the binding signal in assay [1] was 1.14 fold enrichment (6-mer frequency, TF over GST control); in assay [2] it was 1.11 fold enrichment (6-mer frequency, TF over GST control); in [3] it was 1.12 fold enrichment (6-mer frequency, TF over GST control); in assay [4], 1.08 fold enrichment (6-mer frequency, TF over GST control); in assay [5] it was 1.03 fold enrichment (6-mer frequency, TF over GST control); in assay [6] it was 1.13 fold enrichment (6-mer frequency, TF over GST control). Moreover, the binding signal in assay [7] was 1.07 fold enrichment (6-mer frequency, TF over GST control); in assay [8] it was 1.12 fold enrichment (6-mer frequency, TF over GST control); in assay [9] it was 1.06 fold enrichment (6-mer frequency, TF over GST control).
For TTGGTT, the binding signal is 1.51 fold enrichment (6-mer frequency, TF over GST control) in [1]; 1.38 fold enrichment (6-mer frequency, TF over GST control) in assay [2]; 1.45 fold enrichment (6-mer frequency, TF over GST control) in [3]; 1.37 fold enrichment (6-mer frequency, TF over GST control) in assay [4]; 1.39 fold enrichment (6-mer frequency, TF over GST control) in [5]; 1.4 fold enrichment (6-mer frequency, TF over GST control) in [6]. In addition, the binding signal is 1.43 fold enrichment (6-mer frequency, TF over GST control) in assay [7]; 1.47 fold enrichment (6-mer frequency, TF over GST control) in assay [8]; 1.43 fold enrichment (6-mer frequency, TF over GST control) in [9].
Take GACTCC: the binding signal in assay [1] was 1.35 fold enrichment (6-mer frequency, TF over GST control); in assay [2] it was 1.23 fold enrichment (6-mer frequency, TF over GST control); in assay [3], 1.29 fold enrichment (6-mer frequency, TF over GST control); in assay [4], 1.3 fold enrichment (6-mer frequency, TF over GST control); in [5] it was 1.35 fold enrichment (6-mer frequency, TF over GST control); in assay [6], 1.37 fold enrichment (6-mer frequency, TF over GST control). The binding signal was 1.35 fold enrichment (6-mer frequency, TF over GST control) in assay [7]; 1.38 fold enrichment (6-mer frequency, TF over GST control) in assay [8]; 1.25 fold enrichment (6-mer frequency, TF over GST control) in [9].
